Assay outcomes from PubChem.
Shown are actives, neighbours in structure and some others; about 3% of the full set was active somewhere.
PAFAH2 inh – inhibitors of human PAFAH2 | Q99487 | recombinant PAFAH2, FP-rhodamine activity probe, fluorescence polarization | inhibition, % at 3.39 µM | 0.99% of 340,000 active | AID 492956;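 active = inhibition above the mean over all tested compounds plus 3 SD, cut at about 30% in these data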;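 also: inhibitors block probe labeling of enzyme so polarization drops; 0% = enzyme with DMSO and 100% = wells lacking PAFAH2 protein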
PAFAH1B3 FP inh – PAFAH1B3 (human) inhibition; inhibition, % at 3.39 µM; 0.28% of 340,000 active; Q15102; recombinant PAFAH1B3, FP-rhodamine probe, fluorescence polarization;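 active = inhibition above the screen-wide average of all tested compounds plus 3 SD, cut at about 25% in these data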;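 also: 0% = enzyme with DMSO only and 100% = wells lacking PAFAH1B3 protein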
pPAFAH inh – inhibitors of human plasma PAF acetylhydrolase (pPAFAH); AID 463082; inhibition, % at 3.39 µM; recombinant pPAFAH, FP-rhodamine probe fluorescence polarization; 1.5% of 330,000 active; Q13093;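 active = inhibition above the mean inhibition across the screen plus 3 SD, cut at about 25% in these data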;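 also: inhibitors block binding of the rhodamine activity-based probe so polarization drops; 0% = enzyme with DMSO and 100% = wells lacking pPAFAH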
Target sequence (Q13093 whole entry, looked up): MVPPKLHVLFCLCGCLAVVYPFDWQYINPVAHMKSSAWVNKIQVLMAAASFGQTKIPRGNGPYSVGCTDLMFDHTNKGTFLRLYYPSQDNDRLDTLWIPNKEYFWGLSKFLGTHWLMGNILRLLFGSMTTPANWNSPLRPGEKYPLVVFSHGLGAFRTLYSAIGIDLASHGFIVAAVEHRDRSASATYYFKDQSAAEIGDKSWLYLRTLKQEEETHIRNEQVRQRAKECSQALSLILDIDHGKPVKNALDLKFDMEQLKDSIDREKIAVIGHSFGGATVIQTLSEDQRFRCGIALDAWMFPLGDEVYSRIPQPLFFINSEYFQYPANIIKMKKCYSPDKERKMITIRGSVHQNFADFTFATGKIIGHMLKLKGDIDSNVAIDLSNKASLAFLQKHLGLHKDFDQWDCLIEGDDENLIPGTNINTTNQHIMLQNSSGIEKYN
Fh CTSL1 inh – counter-screen for PFM18AAP inhibitors: inhibitors of F. hepatica cathepsin L1; AID 1906; recombinant F. hepatica cathepsin L1, Z-Leu-Arg-MCA fluorescence; inhibition, % at 5.96 µM; 0.49% of 300,000 active;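 active = inhibition above the mean of all tested compounds plus 3 SD, set per screening campaign, cut at about 17% in these data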;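 also: 0% = plate median of test compound wells and 100% = 1 µM Z-Phe-Ala-diazomethylketone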
PAFAH1B2 FP inh – blocks human PAF acetylhydrolase 1b catalytic subunit 2; 1.2% of 340,000 active; P68402; recombinant PAFAH1B2, FP-rhodamine activity probe, fluorescence polarization; inhibition, % at 3.39 µM;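 active = inhibition above the mean of all tested compounds plus 3 SD, cut at about 24% in these data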;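 also: 0% = enzyme with DMSO and 100% = wells lacking PAFAH1B2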
Target sequence (P68402 whole entry, looked up): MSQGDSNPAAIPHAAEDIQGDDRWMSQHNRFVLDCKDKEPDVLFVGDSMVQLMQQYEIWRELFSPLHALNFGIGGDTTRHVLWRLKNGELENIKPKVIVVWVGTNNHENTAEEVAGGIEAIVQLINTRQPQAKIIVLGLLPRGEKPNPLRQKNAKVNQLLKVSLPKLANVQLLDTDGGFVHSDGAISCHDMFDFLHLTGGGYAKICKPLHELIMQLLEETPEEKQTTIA
PP5 primary – blocks human protein phosphatase 5 activity | purified PP5c, OMFP substrate fluorescence | inhibition, % at 6.7 µM | 0.18% of 320,000 active | AID 1987;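 active = inhibition above the campaign's mean inhibition across all tested compounds plus 3 SD, cut at about 9.5% in these data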;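 also: 0% = DMSO only and 100% = 100 µM cantharidin control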
The depositor's hits bear a star.

What do the screens show for `CCOC(=O)CC(NC(=O)C(Cc1ccc(N(CCCl)CCCl)cc1)NC(C)=O)C(=O)OCC` (centres undefined)?
PAFAH2 inh: -0.2; PAFAH1B3 FP inh: 7.8; pPAFAH inh: -3.1; Fh CTSL1 inh: 10.7; PAFAH1B2 FP inh: 10.5; PP5 primary: 0.3

Results for Cc1nc2c(=O)n(C)c(=O)nc-2n(C)n1 ?
PAFAH2 inh: 54.3*; PAFAH1B3 FP inh: 66.3*; pPAFAH inh: 3.7; Fh CTSL1 inh: 112.3*; PAFAH1B2 FP inh: 27.7*; PP5 primary: 10.7*

Results for O=C1NC(=O)C(=Cc2ccc(-c3ccc(F)cc3O)o2)C(=O)N1 ?
PAFAH2 inh: 13.1; PAFAH1B3 FP inh: -2.8; pPAFAH inh: 1.2; Fh CTSL1 inh: -0.9; PAFAH1B2 FP inh: 31.7*; PP5 primary: 1.2

How did Cc1c2cnn(CC(=O)N3CCC4(CC3)OCCO4)c(=O)c2c(C)n1Cc1ccccc1 do in these assays?
PAFAH2 inh: -3.2; PAFAH1B3 FP inh: 1.7; pPAFAH inh: 5.0; Fh CTSL1 inh: 0.7; PAFAH1B2 FP inh: -1.8; PP5 primary: 1.4

How did Cc1ccc(OCCn2cccc2/C=C2/C(=O)NC(=O)N(Cc3ccco3)C2=O)cc1 do in these assays?
PAFAH2 inh: 14.5; PAFAH1B3 FP inh: 7.0; pPAFAH inh: 22.0; Fh CTSL1 inh: 0.4; PAFAH1B2 FP inh: 25.5*; PP5 primary: -1.7

What do the screens show for `CC(=O)OC1CCC2(C)C3CCC4(C)C(OC(C)=O)CCC4C3C(C)C2(O)C1` (centres undefined)?
PAFAH2 inh: 1.6; PAFAH1B3 FP inh: 1.0; PAFAH1B2 FP inh: -2.3

Results for COc1ccc(N2C(=O)/C(=C/c3ccc(C)o3)C(=O)NC2=S)cc1 ?
PAFAH2 inh: 12.2; PAFAH1B3 FP inh: 5.3; PAFAH1B2 FP inh: -4.6

How did COc1ccc(OC)c(N2C(=O)/C(=C/c3ccco3)C(=O)NC2=S)c1 do in these assays?
pPAFAH inh: 87.1*; Fh CTSL1 inh: 5.7; PP5 primary: -0.5

Results for CCn1nc(-c2ccccc2)nc2c(=O)n(C)c(=O)nc1-2 ?
PAFAH2 inh: 57.7*; PAFAH1B3 FP inh: 69.8*; pPAFAH inh: 9.0; Fh CTSL1 inh: 113.5*; PAFAH1B2 FP inh: 39.0*; PP5 primary: 4.4

Results for Clc1ccc(C(c2ccc(Cl)cc2)n2cc[n+](CC(OCc3ccc(Cl)cc3Cl)c3ccc(Cl)cc3Cl)c2)cc1 (centres undefined) ?
PAFAH2 inh: 3.3; PAFAH1B3 FP inh: 2.5; pPAFAH inh: 12.7; Fh CTSL1 inh: 3.0; PAFAH1B2 FP inh: 2.4; PP5 primary: 4.8

How did COC1C(O)C(C)OC(OC2CCC3(C)C(CCC4C3C(O)CC3(C)C(C5=CC(=O)OC5)CCC43O)C2)C1O (centres undefined) do in these assays?
PAFAH2 inh: 0.1; PAFAH1B3 FP inh: 4.3; PAFAH1B2 FP inh: -3.1

What do the screens show for `Cc1ccc(/C=C2\C(=O)NC(=S)N(c3cccc(F)c3)C2=O)o1`?
PAFAH2 inh: 13.8; PAFAH1B3 FP inh: 0.1; pPAFAH inh: 29.2*; Fh CTSL1 inh: -3.7; PAFAH1B2 FP inh: 4.1; PP5 primary: 0.3

What do the screens show for `CC(=O)NC(Cc1ccc(N(CCCl)CCCl)cc1)C(=O)NC(C(=O)O)C(C)C` (centres undefined)?
PAFAH2 inh: 0.9; PAFAH1B3 FP inh: -3.2; pPAFAH inh: 0.2; Fh CTSL1 inh: -1.9; PAFAH1B2 FP inh: 25.1*; PP5 primary: 0.8

What do the screens show for `CN1C[C@H](CNC(=O)OCc2ccccc2)C[C@@H]2c3cccc4c3c(cn4C)C[C@H]21`?
PAFAH2 inh: 6.8; PAFAH1B3 FP inh: 3.0; pPAFAH inh: 26.9*; Fh CTSL1 inh: 0.5; PAFAH1B2 FP inh: 0.3; PP5 primary: 2.5

Results for O=C(Cn1ncc2c3ccccc3n(Cc3ccc(F)cc3)c2c1=O)N1CCC2(CC1)OCCO2 ?
PAFAH2 inh: 6.0; PAFAH1B3 FP inh: 0.8; pPAFAH inh: 31.5*; Fh CTSL1 inh: 1.1; PAFAH1B2 FP inh: 2.8; PP5 primary: -0.6

Results for COC(=O)C1=C(c2ccc(OC(F)(F)F)cc2)C[C@@H]2CC[C@H]1N2C(=O)NCCOc1ccccc1 ?
PAFAH2 inh: 4.9; PAFAH1B3 FP inh: 7.3; pPAFAH inh: 6.7; PAFAH1B2 FP inh: 5.4; PP5 primary: 8.1

Results for O=C1Nc2cc(C(=O)N3CCC4(CC3)OCCO4)ccc2NC1CSCc1cccc(F)c1 (centres undefined) ?
pPAFAH inh: 6.2; Fh CTSL1 inh: 2.9; PP5 primary: -0.4

What do the screens show for `O=C1NC(=O)N(Cc2ccco2)C(=O)/C1=C/C=C/c1ccco1`?
PAFAH2 inh: 33.2*; PAFAH1B3 FP inh: 3.5; pPAFAH inh: 33.4*; Fh CTSL1 inh: -1.2; PAFAH1B2 FP inh: 5.2; PP5 primary: -0.4

Results for COc1ccc(Oc2cc(NC(=O)c3nn(C)cc3[N+](=O)[O-])cc([N+](=O)[O-])c2)cc1 ?
PAFAH2 inh: -18.4; PAFAH1B3 FP inh: -0.9; pPAFAH inh: 16.7; Fh CTSL1 inh: 20.2*; PAFAH1B2 FP inh: -6.2; PP5 primary: 5.1

How did COC(=O)C1=C(c2ccc(F)cc2F)C[C@@H]2CC[C@H]1N2C(=O)NCCOc1ccc(OC)cc1 do in these assays?
PAFAH2 inh: 3.4; PAFAH1B3 FP inh: 9.1; pPAFAH inh: -6.6; PAFAH1B2 FP inh: 0.4; PP5 primary: 1.5

What do the screens show for `CN1[C@@H]2CCC[C@H]1CC(=O)C2`?
PAFAH2 inh: 3.1; PAFAH1B3 FP inh: -0.2; PAFAH1B2 FP inh: -3.2

What do the screens show for `CC1(CCl)CN1S(=O)(=O)c1ccccc1` (centres undefined)?
PAFAH2 inh: 5.7; PAFAH1B3 FP inh: 5.4; pPAFAH inh: 4.8; Fh CTSL1 inh: 28.1*; PAFAH1B2 FP inh: 1.5; PP5 primary: 0.3

Results for O=C1NC(=S)N(c2ccc(F)cc2)C(=O)/C1=C\c1ccoc1 ?
PAFAH2 inh: 50.4*; PAFAH1B3 FP inh: 7.3; PAFAH1B2 FP inh: 8.6

Results for Cn1c(=O)c2c(nc(N/N=C/c3c(O)n(C4CCCCC4)c(=S)[nH]c3=O)n2C)n(C)c1=O ?
PAFAH2 inh: 10.1; PAFAH1B3 FP inh: 15.7; pPAFAH inh: 9.2; Fh CTSL1 inh: -0.4; PAFAH1B2 FP inh: 28.5*; PP5 primary: 3.7

What do the screens show for `CC1(O)CCN2C(=O)CCc3cccc1c32` (centres undefined)?
PAFAH2 inh: 3.6; PAFAH1B3 FP inh: 9.2; pPAFAH inh: 3.5; PAFAH1B2 FP inh: 9.2; PP5 primary: -1.9

How did O=C1NC(=S)N(c2ccc(F)cc2)C(=O)/C1=C/c1ccco1 do in these assays?
pPAFAH inh: 83.1*; Fh CTSL1 inh: 1.7; PP5 primary: 0.3

How did CN1/C(=C\C=Nc2ccccc2)C(C)(C)c2ccccc21 do in these assays?
PAFAH2 inh: -28.5; PAFAH1B3 FP inh: -17.6; pPAFAH inh: -7.3; Fh CTSL1 inh: 1.7; PAFAH1B2 FP inh: -13.7; PP5 primary: 0.0

Results for CCCCC1(CC)COP(=O)(OCC(Cl)(Cl)Cl)OC1 (centres undefined) ?
PAFAH2 inh: 3.0; PAFAH1B3 FP inh: -1.0; PAFAH1B2 FP inh: 21.7
